# Data taken from PubChem BioAssay.
# Activity calls are given as the source filed them. Unless noted, how the calls were made is not given here.
# Columns and labels:
# [1] = system: Wnt5a (protein binding on small-molecule microarray); test: small molecules binding Wnt5a protein – biophysical, small-molecule microarray, 635/667 nm fluorescence, primary screen (AID 1142); conditions: 635 nm fluorescence, higher = more signal;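 further: fluorescence read at 667 nm with signal to noise per printed feature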
# [2] = ATP-based viability of Huh7 replicon cells – cell-based, CellTiter-Glo luminescence, basal, 48 h, cytotoxicity control for HCV replication inhibitor project, primary screen (AID 1143); conditions: higher = more signal, called active from +8 up or from −8 down;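 further: Huh7 hepatoma cells carrying a hepatitis C replication reporter with no stimulus; test concentration not given here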
# [3] = Pseudomonas biofilm growth suppression – PAO1 strain, BacTiter-Glo luminescence, LB-PBS, primary screen (AID 1144); conditions: P. aeruginosa PAO1 biofilm, 12 h, higher = more signal
# [4] = basal CRE-LacZ reporter activity in PC12 – cell-based, unstimulated, primary screen (AID 1145); conditions: no forskolin, luminescence, 4.5 h, higher = more signal, called active from +8 up or from −8 down
# [5] = forskolin-driven CRE-LacZ activity in PC12 – cell-based, CRE-LacZ reporter, forskolin-stimulated, primary screen (AID 1146); conditions: luminescence, 4.5 h, higher = more signal, called active from +8 up or from −8 down;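 further: PC12 cells with 6xCRE LacZ reporter stimulated by forskolin 10 µM; beta-galactosidase reporter signal reflecting CREB driven transcription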
# [6] = biological target: Streptavidin (Streptomyces avidinii) (UniProt P22629); test: compounds binding control protein streptavidin – biophysical, small-molecule microarray, 635/667 nm fluorescence, artefact control for SMM compound annotation, primary screen (AID 1147); conditions: higher = more signal;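 further: signal reflects streptavidin binding to arrayed compounds as a control protein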
# Streptavidin (Streptomyces avidinii), sequence (P22629 whole entry, looked up): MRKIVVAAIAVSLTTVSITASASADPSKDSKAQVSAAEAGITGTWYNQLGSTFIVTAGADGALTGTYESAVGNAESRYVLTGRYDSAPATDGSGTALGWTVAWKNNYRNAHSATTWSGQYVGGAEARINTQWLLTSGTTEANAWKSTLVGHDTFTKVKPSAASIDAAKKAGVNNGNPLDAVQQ
# [7] = probe aInhba binding on compound microarray – biochemical, small-molecule microarray, 635/667 nm fluorescence, primary screen (AID 1148); conditions: higher = more signal;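 further: score merges 667nm spot fluorescence with signal-to-noise for antibody binding to printed compounds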
# Torsin-1A (Homo sapiens) [8] = biological target: Torsin-1A (Homo sapiens) (UniProt O14656); test: TOR1A wild-type binding on microarray – cell lysate, small-molecule microarray, lysate, 635/667 nm, primary screen (AID 1149); conditions: COS7 hTOR1A-WT lysate, 635 nm fluorescence, higher = more signal
# Torsin-1A (Homo sapiens), sequence (O14656 whole entry, looked up): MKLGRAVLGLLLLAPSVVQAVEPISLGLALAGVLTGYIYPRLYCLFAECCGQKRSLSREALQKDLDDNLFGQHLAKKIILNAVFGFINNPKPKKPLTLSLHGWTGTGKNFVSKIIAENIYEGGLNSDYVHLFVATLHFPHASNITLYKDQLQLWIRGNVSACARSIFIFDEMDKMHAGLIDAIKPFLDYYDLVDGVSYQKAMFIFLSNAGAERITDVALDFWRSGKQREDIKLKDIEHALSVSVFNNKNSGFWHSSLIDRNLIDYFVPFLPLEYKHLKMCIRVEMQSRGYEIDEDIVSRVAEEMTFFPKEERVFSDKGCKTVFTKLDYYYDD
# Torsin-1A (Homo sapiens) [9] = biological target: Torsin-1A (Homo sapiens) (UniProt O14656); test: torsin A mutant lysate binding on microarrays – cell lysate, small-molecule microarray, COS7 lysate, 635/667 nm fluorescence, primary screen (AID 1150); conditions: COS7 hTOR1A mutant lysate, 635 nm fluorescence, higher = more signal;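 further: score pools 667 nm emission and signal to noise measuring lysate protein binding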
# [10] = system: Sonic hedgehog protein (Shh); test: Sonic hedgehog microarray binding compounds – biochemical, small-molecule microarray, 635/667 nm fluorescence, primary screen (AID 1151); conditions: 635 nm fluorescence, higher = more signal;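 further: Shh protein binding to compounds spotted on small-molecule microarray slides; score combines spot fluorescence intensity with signal-to-noise across triplicate slides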
# [11] = optical density shifts of acrAB sulA E. coli – strain DRC41, OD650, 48 h, E. coli filamentation inducer project, primary screen (AID 1152); conditions: higher = more signal, called active from +8 up or from −8 down;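 further: E. coli MC1000 strain DRC41 lacking acrAB efflux pump and sulA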
# [12] = probe aLefty1 binding on compound microarray – biochemical, small-molecule microarray, 635/667 nm fluorescence, primary screen (AID 1153); conditions: higher = more signal;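 further: score merges spot fluorescence with signal-to-noise ratio from the scanned slide images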
# [13] = plasmodial surface anion channel blockers, osmotic lysis – cell-based, P. falciparum Indochina, OD700, 1 h, primary screen (AID 1154); conditions: P. falciparum Indochina infected RBC osmotic lysis, higher = more signal, called active from +8 up or from −8 down
# [14] = plasmodial surface anion channel blockers, osmotic lysis – cell-based, P. falciparum Indochina, OD700, 2 h, primary screen (AID 1155);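 further: lysis reports solute entry through the parasite surface anion channel PSAC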; conditions: P. falciparum Indochina infected erythrocytes, higher = more signal, called active from +8 up or from −8 down
# [15] = changes in parasitized red cell lysis, either direction – P. falciparum Indochina, OD700, 3 h, PSAC antagonist project, primary screen (AID 1156); conditions: P. falciparum-infected erythrocytes, osmotic lysis, higher = more signal, called active from +8 up or from −8 down
# [16] = plasmodial surface anion channel blockers, osmotic lysis – cell-based, P. falciparum Indochina, OD700, 18 h, primary screen (AID 1157); conditions: P. falciparum Indochina infected erythrocytes, osmotic lysis OD700, 18 h; higher = more signal, called active from +8 up or from −8 down
# [17] = S6 kinase pathway phospho-S6 level changes – cell-based, A549, cytoblot, luminescence, serum-stimulated, primary screen (AID 1158); conditions: 5 h, higher = more signal;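 further: serum-stimulated A549 lung adenocarcinoma cells; signal is phosphorylated S6 detected by cytoblot immunostaining with HRP secondary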
# [18] = biological target: NADPH oxidase 2 (Homo sapiens) (UniProt P04839); test: compounds shifting NOX2 Amplex Red fluorescence – cell-based, HEK293-NOX2, PMA-stimulated, NOX inhibitor project, primary screen (AID 1159); conditions: 45 min, higher = more signal, called active from +8 up or from −8 down; further: test concentration not given here
# NADPH oxidase 2 (Homo sapiens), sequence (P04839 whole entry, looked up): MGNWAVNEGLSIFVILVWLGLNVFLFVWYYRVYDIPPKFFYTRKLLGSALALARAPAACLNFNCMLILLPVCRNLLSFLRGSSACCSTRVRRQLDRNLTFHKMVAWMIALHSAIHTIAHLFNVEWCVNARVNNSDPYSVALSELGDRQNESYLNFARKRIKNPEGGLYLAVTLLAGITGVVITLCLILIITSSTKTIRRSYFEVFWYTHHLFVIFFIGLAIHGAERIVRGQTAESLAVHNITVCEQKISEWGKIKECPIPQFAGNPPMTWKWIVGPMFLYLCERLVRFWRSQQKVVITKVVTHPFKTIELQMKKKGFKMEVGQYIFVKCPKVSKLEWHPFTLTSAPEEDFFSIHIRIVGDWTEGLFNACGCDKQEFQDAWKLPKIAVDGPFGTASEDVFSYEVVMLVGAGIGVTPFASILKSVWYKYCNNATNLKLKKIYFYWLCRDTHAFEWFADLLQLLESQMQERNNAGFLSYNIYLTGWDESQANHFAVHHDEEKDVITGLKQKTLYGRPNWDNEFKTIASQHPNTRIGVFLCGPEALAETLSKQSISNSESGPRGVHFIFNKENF
# [19] = biological target: NADPH oxidase 4 (Homo sapiens) (UniProt Q9NPH5); test: compounds shifting NOX4 Amplex Red fluorescence – cell-based, HEK293-NOX4, tetracycline-induced, NOX inhibitor project, primary screen (AID 1160); conditions: HEK293-NOX4, Amplex Red H2O2 fluorescence, 45 min; higher = more signal, called active from +8 up or from −8 down
# NADPH oxidase 4 (Homo sapiens), sequence (Q9NPH5 whole entry, looked up): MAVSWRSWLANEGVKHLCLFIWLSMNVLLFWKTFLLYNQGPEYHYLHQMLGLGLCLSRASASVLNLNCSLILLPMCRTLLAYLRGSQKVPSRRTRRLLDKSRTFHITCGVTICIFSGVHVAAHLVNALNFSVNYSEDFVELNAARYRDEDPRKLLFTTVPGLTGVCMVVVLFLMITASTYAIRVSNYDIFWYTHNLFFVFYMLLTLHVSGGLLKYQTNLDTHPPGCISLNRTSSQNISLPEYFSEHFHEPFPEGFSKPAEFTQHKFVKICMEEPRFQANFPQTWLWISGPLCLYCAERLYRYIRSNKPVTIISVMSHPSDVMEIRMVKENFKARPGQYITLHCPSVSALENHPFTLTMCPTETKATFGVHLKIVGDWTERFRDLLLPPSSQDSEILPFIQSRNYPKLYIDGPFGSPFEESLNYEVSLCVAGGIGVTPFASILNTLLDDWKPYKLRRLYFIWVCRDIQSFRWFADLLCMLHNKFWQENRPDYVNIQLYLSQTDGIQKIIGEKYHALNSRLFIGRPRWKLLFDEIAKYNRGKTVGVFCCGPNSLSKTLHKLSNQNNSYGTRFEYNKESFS
# [20] = biological target: NADPH oxidase 5 (Homo sapiens) (UniProt Q96PH1); test: compounds shifting NOX5 Amplex Red fluorescence – cell-based, HEK293-NOX5, NOX inhibitor project, primary screen (AID 1161); conditions: HEK293-NOX5, ionomycin, 45 min, higher = more signal
# NADPH oxidase 5 (Homo sapiens), sequence (Q96PH1 whole entry, looked up): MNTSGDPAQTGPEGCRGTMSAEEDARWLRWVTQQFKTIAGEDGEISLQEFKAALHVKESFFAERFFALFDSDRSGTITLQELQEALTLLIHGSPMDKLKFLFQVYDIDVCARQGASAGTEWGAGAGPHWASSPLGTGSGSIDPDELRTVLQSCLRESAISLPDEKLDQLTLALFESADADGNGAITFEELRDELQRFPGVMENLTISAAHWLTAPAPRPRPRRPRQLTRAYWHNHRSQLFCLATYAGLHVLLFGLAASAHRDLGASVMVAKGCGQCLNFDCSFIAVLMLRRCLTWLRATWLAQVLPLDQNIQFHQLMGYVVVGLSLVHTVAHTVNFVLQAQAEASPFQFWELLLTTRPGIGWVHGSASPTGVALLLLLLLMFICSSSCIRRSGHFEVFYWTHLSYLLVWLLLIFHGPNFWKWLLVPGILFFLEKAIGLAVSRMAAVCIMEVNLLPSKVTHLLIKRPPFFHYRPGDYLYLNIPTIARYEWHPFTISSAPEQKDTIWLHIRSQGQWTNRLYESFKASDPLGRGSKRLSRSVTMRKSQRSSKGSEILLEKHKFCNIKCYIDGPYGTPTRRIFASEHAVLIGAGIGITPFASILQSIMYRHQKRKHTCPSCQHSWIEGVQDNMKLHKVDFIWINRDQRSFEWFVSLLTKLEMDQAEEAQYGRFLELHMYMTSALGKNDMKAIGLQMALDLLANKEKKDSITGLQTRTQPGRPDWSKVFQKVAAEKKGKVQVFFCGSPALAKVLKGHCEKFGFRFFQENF
Compound,composite z-score [1],z-score [2],z-score [3],z-score [4],z-score [5],composite z-score [6],composite z-score [7],composite z-score (Torsin-1A (Homo sapiens) [8]),composite z-score (Torsin-1A (Homo sapiens) [9]),composite z-score [10],z-score [11],composite z-score [12],z-score [13],z-score [14],z-score [15],z-score [16],z-score [17],z-score [18],z-score [19],z-score [20]
COC(=O)[C@@]1(CCC(=O)OC(C)(C)C)N=C(c2ccc(OCCCO)cc2)O[C@H]1c1ccccc1CN=[N+]=[N-],0.113,-2.35 (inactive),-0.0281 (inactive),1.94 (inactive),-1.55 (inactive),-0.139,0.241,-0.193,0.261,0.339,-0.0301 (inactive),0.437,21.3 (active),6.25 (inactive),0.765 (inactive),1.4 (inactive),-0.184,-1.47 (inactive),-0.475 (inactive),-0.802
CC1CC/C=C\[C@H]2OC34C=CCN(c5ccc(Cl)cc5)C(=O)[C@H]3N(CCCO)C(=O)[C@]4(C)C2C(=O)O1 (stereo not given in full),-0.785,-0.0438 (inactive),1.63 (inactive),0.988 (inactive),0.22 (inactive),-1.02,-0.253,-2.1,-0.989,0.424,-0.836 (inactive),0.135,0.113 (inactive),0.66 (inactive),-0.338 (inactive),0.356 (inactive),-0.264,1.5 (inactive),-1.22 (inactive),2.34
COc1cc2c(cc1O)C(c1ccc(CN3CCCC3)cc1)N(Cc1cccc(OC(F)(F)F)c1)CC2 (stereo not given),-0.0324,-5.42 (inactive),1.15 (inactive),0.0924 (inactive),0.248 (inactive),0.0307,-0.15,0.47,1.13,0.345,-4.5 (inactive),-0.131,12.3 (active),2.62 (inactive),-0.608 (inactive),1.14 (inactive),-0.223,-8.71 (active),-4.77 (inactive),-6.04
CC(C)=CCN(C(=O)C#Cc1ccccc1)[C@H](CO)c1ccccc1,-0.0314,-8.76 (active),1.15 (inactive),14.3 (active),-4.52 (inactive),-0.131,-0.15,0.423,-0.0045,0.708,-4.56 (inactive),-0.0876,16.8 (active),3.67 (inactive),-2.25 (inactive),0.402 (inactive),0.21,2.15 (inactive),-1 (inactive),-3.76
COCC1=C([C@H](O)CCc2ccccc2)[C@H](CO)n2c(=O)n(-c3ccccc3)c(=O)n2C1,-0.419,-1.24 (inactive),-0.84 (inactive),0.129 (inactive),-0.2 (inactive),-0.101,-0.154,-0.115,-0.414,0.199,3.47 (inactive),-0.409,2.67 (inactive),-0.913 (inactive),-0.618 (inactive),-1.61 (inactive),1.72,-0.638 (inactive),-2.05 (inactive),-0.659
C=CCC(OC(C)=O)[C@@H]1[C@@H](N(Cc2ccc(-c3cccc(C(F)(F)F)c3)o2)C(=O)Cc2ccc(F)cc2)c2cc(OCCCO)ccc2N1C(=O)c1ccc2ccccc2n1 (stereo not given in full),-0.123,-0.0676 (inactive),-0.147 (inactive),0.134 (inactive),1.5 (inactive),-0.127,-0.176,-0.187,-0.326,0.244,-0.994 (inactive),-0.024,1.53 (inactive),-0.0905 (inactive),-0.592 (inactive),0.0644 (inactive),-0.47,0.249 (inactive),0.919 (inactive),1.13
CCCCC(=C=CC[C@@H](O)c1ccc(OCCO)cc1)C[C@@H](O)c1ccccn1,0.158,-1.31 (inactive),0.412 (inactive),14.6 (active),-0.0387 (inactive),-0.0544,0.0569,0.634,0.51,1.48,0.26 (inactive),0.122,15.7 (active),2.47 (inactive),0.871 (inactive),0.849 (inactive),-0.787,-0.697 (inactive),-0.351 (inactive),-1.77
COc1ccc([Si](C)(C)[C@H]2[C@H](CCn3cc([C@H](O)c4ccccc4)nn3)O[C@@]3(C(=O)N(c4ccccc4)c4ccccc43)[C@@H]2C)cc1,0.04,-4.47 (inactive),0.674 (inactive),0.236 (inactive),0.115 (inactive),-0.265,-0.0087,0.96,-0.242,1.97,1.13 (inactive),0.0004,6.6 (inactive),1.67 (inactive),0.56 (inactive),1.23 (inactive),0.448,1.47 (inactive),1.3 (inactive),1.33
Cc1ccc(S[C@]2(C(=O)NC3CC3)CC(=O)N(Cc3cc(C(F)(F)F)cc(C(F)(F)F)c3)[C@@H]2c2ccc(CO)cc2I)cc1,0.272,-0.636 (inactive),0.141 (inactive),-0.0243 (inactive),1.16 (inactive),0.389,0.532,-0.597,0.409,1.14,0.147 (inactive),-0.625,5.58 (inactive),0.774 (inactive),0.231 (inactive),0.229 (inactive),-0.185,1.52 (inactive),-1.62 (inactive),1.14
